PubChem BioAssay (NCATS)
Inconclusive results are not listed. The source made the active and inactive calls. Calls come from the whole dose curve; as a rule, active = well fitted inhibition curve with a large enough effect; inconclusive = small, poorly fitted or top-dose-only effect; inactive = flat fitted curve, though single readings scatter.

Assays:
Test in all cases: qHTS profiling for inhibitors of Plasmodium falciparum proliferation (AID 504749); note: nearly all actives have a fitted effect of over 60% in size
Conditions in all cases: P. falciparum in erythrocytes, SYBR Green DNA, 72 h; series mostly up to 28.7 µM
[1] = system: CP238
In short: (§1)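 P. falciparum-infected erythrocytes (0.3% parasitemia, 2.5% hematocrit final) were exposed to compounds for 72 h at 37 C in 5% CO2, then lysed with SYBR Green buffer overnight at room temperature; parasite DNA fluorescence was normalized to artemisinin and DMSO controls.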

[2] = system: CP247
In short: as §1

[3] = system: CP250
In short: as §1

[4] = system: CP252
In short: as §1

[5] = system: CP256
In short: as §1

[6] = system: CP260
In short: as §1

[7] = system: CP262
In short: as §1

[8] = system: CP265
In short: as §1

[9] = system: CP266
In short: as §1

[10] = system: CP268
In short: as §1

[11] = system: CP269
In short: as §1

[12] = system: CP286
In short: as §1

[13] = system: CP291
In short: as §1

[14] = system: CP297
In short: as §1

[15] = system: CP305
In short: as §1

[16] = system: CP315
In short: as §1

[17] = system: CP325
In short: as §1

[18] = system: CP329
In short: as §1

[19] = system: CP335
In short: as §1

[20] = system: DFO2036
In short: as §1

Measured: Potency

C=CCc1ccc(O)c(OC)c1
inactive: [1] | [2] | [3] | [4] | [5] | [6] | [7] | [8] | [9] | [10] | [11] | [12] | [13] | [14] | [15] | [16] | [17] | [18] | [19] | [20]

N[C@H](Cc1c[nH]c2ccccc12)C(=O)O
inactive: [1] | [2] | [3] | [4] | [5] | [6] | [7] | [8] | [9] | [10] | [11] | [12] | [13] | [14] | [15] | [16] | [17] | [18] | [20]

O=C(O)CCCCC(=O)O
inactive: [1] | [2] | [3] | [4] | [5] | [6] | [7] | [8] | [9] | [10] | [11] | [12] | [13] | [14] | [15] | [16] | [17] | [18] | [20]

C1CCc2nnnn2CC1
inactive: [1] | [2] | [3] | [4] | [5] | [6] | [7] | [8] | [9] | [10] | [11] | [12] | [13] | [14] | [15] | [16] | [17] | [18] | [19] | [20]

CC(O)C(=O)O (stereo not given)
inactive: [1] | [2] | [3] | [4] | [5] | [6] | [7] | [8] | [9] | [10] | [11] | [12] | [13] | [14] | [15] | [16] | [17] | [18] | [20]

CCOc1ccc(NC(=O)CC(C)O)cc1 (stereo not given)
inactive: [1] | [2] | [3] | [4] | [5] | [6] | [7] | [8] | [9] | [10] | [11] | [12] | [13] | [14] | [15] | [16] | [17] | [18] | [19] | [20]

OCc1ccccc1O
inactive: [1] | [2] | [3] | [4] | [5] | [6] | [7] | [8] | [9] | [10] | [11] | [12] | [13] | [14] | [15] | [16] | [17] | [18] | [19] | [20]

Cc1cccn2c(=O)c(-c3nnn[nH]3)cnc12
inactive: [1] | [2] | [3] | [4] | [5] | [6] | [7] | [8] | [9] | [10] | [11] | [12] | [13] | [14] | [15] | [16] | [17] | [18] | [19] | [20]

CCCCOc1ccc(OCCCN2CCOCC2)cc1
inactive: [1] | [2] | [3] | [4] | [5] | [6] | [7] | [8] | [9] | [10] | [11] | [12] | [13] | [14] | [15] | [16] | [17] | [18] | [20]

Nc1ccc(C(=O)Nc2ccccc2N)cc1
inactive: [1] | [2] | [3] | [4] | [5] | [6] | [7] | [8] | [9] | [10] | [11] | [12] | [13] | [14] | [15] | [16] | [17] | [18] | [19] | [20]

Cc1ccnc(NS(=O)(=O)c2ccc(N)cc2)n1
inactive: [1] | [2] | [3] | [4] | [5] | [6] | [7] | [8] | [9] | [10] | [11] | [12] | [13] | [14] | [15] | [17] | [18] | [19] | [20]

CC(C)(CO)[C@@H](O)C(=O)NCCCO
inactive: [1] | [2] | [3] | [4] | [5] | [6] | [7] | [8] | [9] | [10] | [11] | [12] | [13] | [14] | [15] | [16] | [17] | [18] | [19] | [20]

Cc1cc(O)c(C(C)C)cc1Cl
inactive: [1] | [2] | [3] | [4] | [5] | [6] | [7] | [8] | [9] | [10] | [11] | [12] | [13] | [14] | [15] | [16] | [17] | [18] | [19] | [20]
